# Screen size: about 31,000 sequences; about 1,400 (4.5%) were called active. The sample as a whole holds a higher share of actives than the screen did. Values without a mark were called inactive.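 How the source made its calls: active means median seed-adjusted z-score above 1 or below -1; inactive means the rest.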
# Assay: Novel Modifiers of Survival Motor Neuron (SMN) Protein: Gene Identification via Genome-wide siRNA Screen;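 further: luminescence tracks full-length SMN protein made from the SMN2 reporter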
# Conditions: HEK293T SMN2-luciferase reporter, siRNA knockdown, 72 h; actives lie on both sides
# In short: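 siRNA screen, 10418 genes ×3 siRNAs; 1 pmol/well, lipid reverse transfection into HEK293T SMN2-luc reporter line. 72 h, 37 °C, 5% CO2; ONE-Glo readout. Data: neg-ctrl normalized, log10, MAD; hit = MAD >1.0 or < -1.0.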
row,Sequence,median seed-adjusted z-score
1,CCUGAAAUCAUAGAGUUAATT against KCNMA1,0
2,GCCUUAUUGUUACAUGGUUTT against SLC19A2,-0.679
3,GAUUUAUGCUAGCUCUAAATT against CFL2,-0.148
4,CAACGACUACAGGUCUGUATT against ITGA11,0.496
5,CCGCAGAUCCUGUAGACUATT against PARD3B,0.306
6,CGAUCGACUCGGUGACUUUTT against COL7A1,1.08 (active)
7,GGUUCACGGCUAAAGCAAUTT against DGCR8,-0.266
8,GGAACUGUUUUUACAAGCATT against MKRN1,-0.496
9,UGCUGACUUUUAACCCACATT against CDK4,0.346
10,GGACGGUCGUGAUGGAUAATT against SAFB2,0.0394
11,GCUCAAUGCAGGUAUUCAATT against KLF8,0.0976
12,CCAUGCUGUCUAUAGCCUATT against TRPC5,-1.14 (active)
13,GGCCUAUCCUGAUUCUGAUTT against RND2,-0.0613
14,GGACCUAUUCGUCAAAUCATT against SF3B14,-1.26 (active)
15,CGAUCGAGUGGAUGAAGAATT against MMP24,-1.28 (active)
16,GCUUCAGAGUCAACGGACATT against MICB,0.162
17,GACCUGCUCUGUAACCUCATT against NAALADL1,-0.0444
18,GUAGCACAGAGGAUUAAAATT against TTC33,0.104
19,CCUAUGAUAUGGUUCCAGATT against COX5A,-0.348
20,GAAUAUUCUUGCAGAGUUUTT against WFDC5,0
21,GCCUUGCUGUUAAAGGGCATT against PARP2,-0.366
22,GGUGAUGAGAGAUCCCAAUTT against PABPC4,-0.42

row,Sequence,median seed-adjusted z-score
1,GGCCUACAGCAACAAUGGATT against PCDH24,0.345
2,GGACUUGCUCGGCUCUAUATT against CRKRS,-1.16 (active)
3,GUCUGAAUGUCGAAGAGAATT against G3BP1,-0.593
4,UCAUGCUCAUUGGGAAUAATT against RAB2B,0.882
5,GGAAUCUCAUUUUAUCGUATT against SLC7A2,-0.245
6,GUCUUCAUGUAUGUCUUUUTT against GJB1,0.152
7,GGAACUUGGUUGUAGAGCUTT against SVIL,0.0852
8,GAGACUUUCUACAAUACUATT against EIF4A2,0
9,AGACUUUGUUGUUACACUUTT against SYPL1,-0.457
10,CAGUGAGGUGAAACAAAUATT against DNAJC8,-1.62 (active)
11,GAAUAUGAGUACCUAGAUUTT against SELPLG,0.0378
12,CCAACAAACUCACCAUACATT against KREMEN1,0
13,GCAAAUGUCAGAGAUUGAATT against SFXN5,0
14,CCAAUACAGUGGACAGUUATT against EMR1,0.255
15,ACCUGACCGUGUCGCUAUATT against DHRSX,-0.686
16,GCGCAUCUAUCAACCCAAUTT against MLNR,-0.038
17,CCAUCCUUAGAGUUCCUUATT against SLC23A3,-0.254
18,GAACUAUGCUAUACCAGAATT against IQCH,0
19,ACUCUAUCCUUGCUUUGCATT against ZNF219,0.127
20,GAACUGUGAAUUAGAUGUATT against F9,0.332
21,UCGCAAAGGUGAACACUCATT against PIN1,0.156
22,CAACUACAACUGUGAGAUUTT against SF3A3,-2.1 (active)

row,Sequence,median seed-adjusted z-score
1,AAAUCCUUGGGUCAACAUUTT against NOX1,-0.221
2,CAACCUUUCACUGCAAUGATT against NAT8,-0.228
3,GGAUAUCUUCUAUGAUCUATT against SMAD7,-0.25
4,CUACGGCUUUGGAGAUAUATT against RECQL,-0.905
5,GCGUGGAACCGGACAUCAATT against TPSD1,0.0848
6,GGAAUAUGAGGUGACCGUUTT against IL17RA,-1.29 (active)
7,CUAUUGUAAAAGUAUGGAATT against ARL6IP2,0.274
8,AGAGGCUGCGGUUCAAAGATT against PTP4A3,0.354
9,GAACUGCACGUGUACAACATT against HCFC1,1.47 (active)
10,GAUCGAUUCAUACCAUAUATT against MCM8,0.279
11,GAUCUGUGGUUGCAAACGATT against TRMT1,-0.224
12,CAAAAGUAUUCUUAGGAAATT against SLC25A15,-0.0116
13,CCAUCUCAGGAGUUAGCUATT against ZNF281,1.19 (active)
14,UCACGCUCCUGGACCAUUUTT against SLC6A3,0.457
15,GGCAGAUAUUUAAGCCUAUTT against HDAC2,-1.27 (active)
16,GCAAGGAUAUGUACCAGAUTT against AGXT,0.017
17,CUAUGGACCAGUCAAAUAATT against NDUFB7,-0.379
18,GGAGCGAAAUGUUCAGGUUTT against PSPH,-0.518
19,GCUGCAUCGUAAGACAUUUTT against PCGF6,0.536
20,UGAUGCCUGUGAUACACUATT against NEU1,-0.425
21,CAACAACAGGUAUGAGAUATT against ACCN2,-0.597
22,GAAACAGUGCUAGAUAAAATT against SULT1C2,0

row,Sequence,median seed-adjusted z-score
1,GCUCGGUCUGGUGAACUAATT against KLF3,0.628
2,GCAUCCUACCCGUUCCAUATT against MSX2,-0.406
3,CCCGGAUACUUCUGAAGAATT against HNRPDL,-0.68
4,AGAACGUGCUCUUCGCUCATT against PRKAR1B,-0.0406
5,CCUCAUAUGUGGGACAGAATT against USP3,-0.176
6,AGCCCUCUUCUGACACUAATT against SERPINH1,0.186
7,GGAAGACAGAGAAUCGAAATT against SEMA5A,-0.443
8,GGAUCGCCCUGUAUGCUGUTT against LRTM2,0.465
9,GCUAACCACUUGGAAGAUATT against PRMT7,0.204
10,GCAUCGUUUCUAUGAACUUTT against KCNB2,1.22 (active)
11,GCGUGAUCCUUGCCUCUAATT against GDPD4,0.0109
12,CGAUGGUAUUGACUAAGUUTT against HSPA1L,-1.27 (active)
13,GCCUUAAGAUCUCGGCGUATT against PTPRK,0
14,AGACAAUGAUCAUAGACAATT against IDH3B,-0.642
15,GGAGAGCUGUUGGUACUUUTT against TAAR9,-1.07 (active)
16,CAUUGCAAGUUGUUCUUGATT against GJA4,-0.18
17,ACAUCGCCCUUAUUGCUAUTT against FOXS1,0
18,GGCUCUCAGAUUGUUGACATT against GABARAPL2,0.528
19,CCAAAGGAGUCAGCACUGUTT against PLXNA1,0
20,GGUCUAUACAGAGUCAAUATT against MRCL3,-0.00909
21,GCACCUAUAUUUACUACUUTT against TTC3,-1.17 (active)
22,AGUUAGGCACAGUCAGACATT against POLD4,0.225

row,Sequence,median seed-adjusted z-score
1,CCACCUAUAAAGUUCUAAATT against CAPRIN1,1.36 (active)
2,GCCCUACAUGGUAAAUUCATT against GTDC1,0.2
3,GGGCAUGGGUUUUAAUCGATT against PYGO1,-1.23 (active)
4,GGAAUUCCAGUAACGAUGATT against RNF149,-0.17
5,CCAUAGCCCAAAUCAAGGATT against SIK2,0.055
6,AGCUCAACCGGUUUAAUAATT against SLC9A1,0
7,CUGAGAUACUGCAAGCUGATT against IL5RA,-0.357
8,CUCCUUCCCGGAUGAUUUATT against KLF17,-0.131
9,CAGCUGUUGUUGAGCGAAUTT against CASP2,0.421
10,GGAAAAUCAUCUUAUCAGATT against TEAD1,1.31 (active)
11,CCAUCACCGUUGAUGACAATT against JAK1,0.0199
12,GUAAUGUUCUUAAACGAAUTT against PPP2R5C,1.14 (active)
13,AGUCCUCGGUGAUGCGUGATT against LMNB2,-0.15
14,GGUAUACACUGAAUAUCCUTT against LCP1,-0.386
15,CCCUUUUCUUUAUCCCUGATT against IL9R,-1.33 (active)
16,CAGAGAAACGAGUCUUUAATT against ST6GALNAC5,-0.0321
17,GACUCUGAGUAUAAAGUGATT against BARHL1,0.397
18,GGAGGUUUGUAGAAUAUGUTT against XYLT1,-0.274
19,CAAGAGUCUCUUUAAGGAATT against ACTL8,0
20,CCACCCGGACGAUAUCUUUTT against PPARA,0.113

# — PubChem BioAssay AID1347426 (Functional Genomics Laboratory (NCATS/FGL), 2020)
